Experimental data published in ChEMBL document CHEMBL3988442, “University of Dundee, Small-Polar-MMV Screening Library” (2021).

What follows are compounds tested against AMP-activated protein kinase, AMPK (Homo sapiens) (UniProt P54646+O43741+P54619+Q9UGJ0+Q9Y478+Q13131+Q9UGI9) (assay: AMP-dependent Kinase enzyme assay. An in vitro enzyme assay that detects ADP turnover that is directly proportional to AMPK activity. This uses naive AMPK that is activated during the assay with MK-8722). Conditions: 30 µM.
Type: functional
Parameters: scale not given: direction of the effect not stated beside the values

Row | Structure (SMILES) | Percent Effect
1 | Cc1ccnc(C2CCN(CCCOc3ccccc3F)C2)n1 (centres undefined) | 6.41%
2 | CCCOc1cc(CNC(=O)Nc2ccccn2)ccn1 | 7.59%
3 | Cc1ccsc1C(=O)NCc1ccnc(C2CCCOC2)n1 (centres undefined) | 11.8%
4 | CN(C(=O)c1ccc(C#N)cc1)c1nnc(C2CCOC2)s1 (centres undefined) | 11.3%
5 | CCn1nc(C)cc1C(=O)OCC1CC(=O)N(Cc2ccccc2)C1 (centres undefined) | 38.6%
6 | Cc1cc(C(=O)N2CC[C@@]3(O)CCN(C(=O)N4CCCC4)C[C@H]3C2)no1 | 5.71%
7 | CN(C)C(=O)N1CCN(c2cc(N3CCCC3CO)ncn2)CC1 (centres undefined) | -3.16%
8 | CC(CN1CCOCC1)NC(=O)N1CCN(S(C)(=O)=O)CC1 (centres undefined) | 8.74%
9 | CCCC1(CO)CCCN(C(=O)CNC(N)=O)C1 (centres undefined) | 8.45%
10 | CC1(C)COCCN1C(=O)Cc1cc(Cl)c2c(c1)OCCO2 | 10.7%
11 | O=C(c1cccnc1)N1CCOC(Cc2ccccc2Cl)C1 (centres undefined) | 11%
12 | COc1ncccc1N(C)C(=O)Cn1cc(-c2ccccc2)nn1 | -1.29%
13 | CCS(=O)(=O)NCc1nc(C)cc(N2CCCC2)n1 | 2.4%
14 | Cc1cc(N(C)C)nc(N2CCn3c(C)nnc3C2)n1 | -2.14%
15 | Cn1nccc1CN1CCOC(c2ccc(-c3cncnc3)cn2)C1 (centres undefined) | 9.64%
16 | CCc1nnc(CN2CCc3ccc(S(N)(=O)=O)cc32)o1 | 5.08%
17 | O=C1CN([C@@H]2CC[C@@H](NS(=O)(=O)c3ccccc3)[C@H]2O)CCN1 | 11.7%
18 | CN(Cc1ccccc1-n1cccn1)C[C@@H]1CCCN2CCCC[C@H]12 | -9.27%
19 | Cc1ccnc2c1NC(=O)CN2C(=O)CCc1cccs1 | -0.535%
20 | COC1CCN(S(=O)(=O)N2CC[C@@](O)(C3CCC3)[C@H](C)C2)CC1 | -3.56%

Row | Structure (SMILES) | Percent Effect
21 | Cc1cnn(CCCNC(=O)NCCC(=O)Nc2ccccc2)c1 | 11.1%
22 | O=C1NCCN(Cc2cccnc2)C1CC(=O)N1CCc2n[nH]cc2C1 (centres undefined) | -26.7%
23 | CNC(=O)[C@@H](C)NC(=O)c1cc(-c2ccc(F)cc2)c(C)s1 | 2.33%
24 | Cc1noc(CN(C)c2nc(-c3ccco3)nc3c2CCN(C)CC3)n1 | 3.37%
25 | Nc1ncnc2nc(C3CCCCN3)ccc12 (centres undefined) | 15.5%
26 | Cc1ccc2nc(CN3CCCCC3C(=O)N3CCOCC3)cn2c1 (centres undefined) | 8.07%
27 | CC(C)(C)NC(=O)C1CCCCN1Cc1nccn1CC(F)(F)F (centres undefined) | -2.34%
28 | CC(OCC1CC1)C(=O)Nc1cccc(C(=O)Nc2ccccn2)c1 (centres undefined) | 23.1%
29 | Cc1nnc2n1CCN(C(=O)C(C)Oc1ccc(C#N)cc1)C2 (centres undefined) | 13%
30 | CSC1(CNC(=O)NCc2sccc2C)CCOCC1 | -1.64%
31 | O=C(NCc1cccnc1N1CCCC(O)C1)c1ccc2[nH]nnc2c1 (centres undefined) | -3.08%
32 | O=C(Cc1nc(-c2ccncc2)n[nH]1)N1CCOCC1 | 7.55%
33 | CC(C)CN(C(=O)Nc1cccc(C(=O)N(C)C)c1)C1CC1 | 0.783%
34 | N#Cc1c(N)nc2c(c1-c1c[nH]nc1C1CCCCC1)CNCC2 | 17.6%
35 | Cc1cc(C(=O)N(C)CCN(C)C(=O)OC(C)(C)C)oc1C | 5.9%
36 | CN(C)c1ccc(C(=O)Nc2cnn(Cc3ccccn3)c2)cc1 | -1.9%
37 | CCc1nnc2n1CCN(C(=O)C(C)Oc1cccc(C#N)c1)C2 (centres undefined) | 5.56%
38 | CCC(NC(=O)C(C)(C)C)c1ccccc1C (centres undefined) | 5.82%
39 | CC(C(=O)Nc1cccc(C(F)(F)F)c1)N(C)CCN1CCOCC1 (centres undefined) | 8.76%
